High-throughput results from PubChem.
OPRM1-OPRD1 inv = inverse agonists of MOR-DOR heterodimerization, primary screen, cell-based, luminescence; inhibition, % at 9.3 µM; cell-based MOR-DOR heterodimer luminescence, inverse agonism; 0.21% of 340,000 active; AID 504357, 2011; in the data active means inhibition above about 22%, passing the limit was not always enough;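 further: 0% = cells with DMSO and 100% = wells without cells with DMSO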
HTR5A ag ctr = HTR5A agonists in luminescence cell assay, primary screen, counter-screen for OPRM1-OPRD1 heterodimer agonist project, full-deck HTS. 5-hydroxytryptamine receptor 5A (Homo sapiens), P47898. cell-based. activation, % at 9.3 µM. 0.61% of 340,000 active. AID 504692, 2011; in the data active means activation mostly above about 9.5%, no sharp cut-off; inactive means mostly below about 7.6%;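 further: 0% = cells with vehicle only and 100% = reference agonist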
Target sequence (P47898 whole entry, looked up): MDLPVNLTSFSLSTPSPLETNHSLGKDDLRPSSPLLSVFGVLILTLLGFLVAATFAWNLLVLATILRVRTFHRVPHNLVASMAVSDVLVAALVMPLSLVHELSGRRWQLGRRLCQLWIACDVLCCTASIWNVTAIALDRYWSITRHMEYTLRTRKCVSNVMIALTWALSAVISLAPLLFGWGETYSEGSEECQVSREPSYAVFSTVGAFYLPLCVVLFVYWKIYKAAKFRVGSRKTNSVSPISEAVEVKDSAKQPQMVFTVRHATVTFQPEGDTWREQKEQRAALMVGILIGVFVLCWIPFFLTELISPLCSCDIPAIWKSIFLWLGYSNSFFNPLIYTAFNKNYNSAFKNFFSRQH
HTR5A inv ctr = HTR5A inverse agonists in luminescence cell assay, primary screen, counter-screen for OPRM1-OPRD1 heterodimer inverse agonist project, full-deck HTS | 5-hydroxytryptamine receptor 5A (Homo sapiens), P47898 | HTR5A cell line, inverse agonism | inhibition, % at 9.3 µM | 0.083% of 340,000 active; in the data active means inhibition mostly above about 23%, no sharp cut-off; inactive means mostly below about 18%;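 further: 0% = cells with DMSO and 100% = no-cell wells with DMSO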
OPRM1-OPRD1 ag = agonists of OPRM1-OPRD1 heterodimerization, primary screen, cell-based, luminescence; cells; activation, % at 9.3 µM; 0.3% of 340,000 active; AID 504326, 2011; in the data active means activation above about 18%;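 further: 0% = vehicle-treated cells and 100% = reference agonist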
CR mimetic SO = reduction of superoxide in aged yeast, primary screen, HTS; S. cerevisiae aged cells, superoxide DHE fluorescence; active compounds read low; superoxide response (% of plate mean), % at 10 µM; 0.18% of 330,000 active;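 active means superoxide response under a set limit, about three screen SD below normal, cut at about 65% in these data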;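 further: yeast aged for seven days with compound at 30 °C before DHE staining; 100% = average MFI of all compound-treated wells on the plate with controls excluded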
PvdQ acylase = P. aeruginosa PvdQ acylase inhibitors, primary screen, biochemical, fluorescence, plate reader and imaging, single point; AID 488965, 2010; inhibition, % at 10 µM; PvdQ acylase [Pseudomonas aeruginosa LESB58]; 0.063% of 340,000 active; purified PvdQ acylase; in the data active means inhibition above about 30%, passing the limit was not always enough;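 further: 0% = vehicle neutral wells and 100% = reference inhibitor wells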
Superoxide pick = superoxide lowering in aged yeast cells, confirmation, cherry picked compounds; shares compounds with CR mimetic SO; S. cerevisiae aging, superoxide DHE fluorescence; active compounds read low; superoxide response (% of plate), % at 10 µM; 1% of 850 active; AID 434994, 2010;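 active means superoxide signal below 65% of the plate average of sample wells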;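 further: cells aged with compound for 7 days at 30 degrees C before staining; 100% equals mean DHE fluorescence of all compound wells on the plate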
DHE counter = DHE quenching or ROS scavenging interference in aged yeast, artefact control for yeast caloric restriction mimetic project, S. cerevisiae BY4741, flow cytometry. shares compounds with CR mimetic SO. DHE fluorescence; active compounds read low. fluorescence response, % at 10 µM. 850 tested, under 10 active;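 active means fluorescence response below 15%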;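 further: percent of the mean fluorescence averaged over all compound wells on the plate; lower means stronger quenching of DHE signal or ROS scavenging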
Active calls of the source: *. Rows were chosen to be rich in hits. Some 1.3% of all compounds tested hit in one or more screens of this group.

For Cc1cccc(C(=O)NCC(c2ccco2)N(C)C)c1 (stereo unspecified) the results were OPRM1-OPRD1 inv -5, HTR5A ag ctr -1, HTR5A inv ctr 2, OPRM1-OPRD1 ag 1, CR mimetic SO 91 and PvdQ acylase 15.
For CCC(=Nc1ccccc1O)C1=C(O)CC(c2ccccc2)CC1=O (stereo unspecified) the results were OPRM1-OPRD1 inv -42, HTR5A ag ctr 2, HTR5A inv ctr 29, OPRM1-OPRD1 ag 8, CR mimetic SO 62*, PvdQ acylase -5, Superoxide pick 70 and DHE counter 98.
`Nc1nnc(CC(=O)N/N=C/c2ccc(-c3ccc(Cl)cc3Cl)o2)s1` gave OPRM1-OPRD1 inv -2, HTR5A ag ctr 9, HTR5A inv ctr -9, OPRM1-OPRD1 ag 0, CR mimetic SO 99 and PvdQ acylase 3.
Screening COc1c(C)cc(S(=O)(=O)N2CCCC2)c(C)c1C returned OPRM1-OPRD1 inv 4, HTR5A ag ctr 2, HTR5A inv ctr -14, OPRM1-OPRD1 ag -1, CR mimetic SO 109, PvdQ acylase 4, Superoxide pick 97 and DHE counter 95.
`Cc1ccc(CNC(=O)CSc2nc3n[nH]c(C)c3c(=N)n2-c2cccc(C)c2)cc1` gave OPRM1-OPRD1 inv -3, HTR5A ag ctr -2, HTR5A inv ctr 6, OPRM1-OPRD1 ag 1, CR mimetic SO 88 and PvdQ acylase 4.
CC(=NCCc1ccccc1)C1=C(O)C(c2ccccc2)OC1=O (stereo unspecified) was read as OPRM1-OPRD1 inv 12, HTR5A ag ctr 3, HTR5A inv ctr -8, OPRM1-OPRD1 ag -2, CR mimetic SO 52*, PvdQ acylase 11, Superoxide pick 92 and DHE counter 98.
Screening COc1cc(/C=C(\C#N)C(=O)NC(C)C)cc(Cl)c1O returned OPRM1-OPRD1 inv 16, HTR5A ag ctr 2, HTR5A inv ctr 0, OPRM1-OPRD1 ag -3, CR mimetic SO 96, PvdQ acylase 20, Superoxide pick 106 and DHE counter 92.
Cc1cccc(-n2ncc3c(N4CC(C)CC(C)C4)ncnc32)c1 (stereo unspecified) was read as OPRM1-OPRD1 inv -21, HTR5A ag ctr 10, HTR5A inv ctr -29, OPRM1-OPRD1 ag 4, CR mimetic SO 92 and PvdQ acylase -16.
For N#Cc1cc(-c2ccccc2)nnc1Oc1ccccc1 the results were OPRM1-OPRD1 inv -7, HTR5A ag ctr -2, HTR5A inv ctr 4, OPRM1-OPRD1 ag 2, CR mimetic SO 107 and PvdQ acylase 13.
For CCOC(=O)c1c(C)nc2ccc(Cl)cc2c1-c1ccccc1 the results were OPRM1-OPRD1 inv -23, HTR5A ag ctr 2, HTR5A inv ctr -14, OPRM1-OPRD1 ag 4, CR mimetic SO 62*, PvdQ acylase -16, Superoxide pick 95 and DHE counter 102.
`CCOC(=O)C1=C(COC(=O)CCOc2ccccc2)NC(=O)NC1C` (stereo unspecified) gave OPRM1-OPRD1 inv 13, HTR5A ag ctr -3, HTR5A inv ctr 4, OPRM1-OPRD1 ag -3, CR mimetic SO 101 and PvdQ acylase -4.
O=C(CN1CCN(c2ccccn2)CC1)Nc1cccc(Cl)c1Cl was read as OPRM1-OPRD1 inv -2, HTR5A ag ctr -3, HTR5A inv ctr 11, OPRM1-OPRD1 ag 0, CR mimetic SO 86, PvdQ acylase -7, Superoxide pick 111 and DHE counter 109.
`Cc1ccccc1-c1nc(CS(=O)(=O)CC(=O)NCCCN2CC(C)CC(C)C2)c(C)o1` (stereo unspecified) gave OPRM1-OPRD1 inv -9, HTR5A ag ctr 4, HTR5A inv ctr -17, OPRM1-OPRD1 ag 2, CR mimetic SO 65*, PvdQ acylase -13, Superoxide pick 94 and DHE counter 90.
OCCN(CC#CCn1c2ccccc2c2ccccc21)CCO was read as OPRM1-OPRD1 inv 1, HTR5A ag ctr 9, HTR5A inv ctr -28, OPRM1-OPRD1 ag 0, CR mimetic SO 106, PvdQ acylase 9, Superoxide pick 87 and DHE counter 105.
Screening COc1ccc2c(c1)C(c1ccccc1)NC(=O)C2 (stereo unspecified) returned OPRM1-OPRD1 inv 16, HTR5A ag ctr 4, HTR5A inv ctr 11, OPRM1-OPRD1 ag -3, CR mimetic SO 104 and PvdQ acylase 2.
